In PubChem BioAssay (NCI):
Compounds without any hit were thinned out: in the full panel of roughly 83,000, 20% have a hit.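 Testing used 96-well plates and a 48-hour single-concentration exposure. Example: -40 means 40% of the starting cells died.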 A number with no mark means an inactive call. Calls of active or inactive are those of the source. Rule for the calls: active = growth percent below 10; inactive = the rest.

Legend:
Test in all cases: NCI-60 one-dose screen, 48 h (100 = growth as untreated, 0 = no growth, -100 = all killed)
Conditions in all cases: 10 µM unless noted
NCI-H23 lung = tested on: NCI-H23 lung
NCI-H226 lung = tested on: NCI-H226 lung
NCI-H322M lung = tested on: NCI-H322M lung
HOP-62 NSCLC = tested on: HOP-62 NSCLC
NCI-H460 lung = tested on: NCI-H460 lung
NCI-H522 lung = tested on: NCI-H522 lung
A549/ATCC NSCLC = tested on: A549/ATCC NSCLC
786-0 renal = tested on: 786-0 renal
COLO 205 colon = tested on: COLO 205 colon
DU-145 prostate = tested on: DU-145 prostate
K-562 leukemia = tested on: K-562 leukemia
MALME-3M melanoma = tested on: MALME-3M melanoma
MDA-MB-231 breast = tested on: MDA-MB-231 breast
SF-268 CNS = tested on: SF-268 CNS
SF-295 CNS = tested on: SF-295 CNS
SF-539 CNS = tested on: SF-539 CNS
UACC-257 melanoma = tested on: UACC-257 melanoma
M14 melanoma = tested on: M14 melanoma
RXF 393 renal = tested on: RXF 393 renal
HOP-92 NSCLC = tested on: HOP-92 NSCLC

| SMILES | growth (NCI-H23 lung) | growth (NCI-H226 lung) | growth (NCI-H322M lung) | growth (HOP-62 NSCLC) | growth (NCI-H460 lung) | growth (NCI-H522 lung) | growth (A549/ATCC NSCLC) | growth (786-0 renal) | growth (COLO 205 colon) | growth (DU-145 prostate) | growth (K-562 leukemia) | growth (MALME-3M melanoma) | growth (MDA-MB-231 breast) | growth (SF-268 CNS) | growth (SF-295 CNS) | growth (SF-539 CNS) | growth (UACC-257 melanoma) | growth (M14 melanoma) | growth (RXF 393 renal) | growth (HOP-92 NSCLC) |
| --- | --- | --- | --- | --- | --- | --- | --- | --- | --- | --- | --- | --- | --- | --- | --- | --- | --- | --- | --- | --- |
| CCCCn1c(O)c(N=Nc2nc(-c3cc4ccccc4oc3=O)cs2)c2cc(Br)ccc21 | 98.3% | 99.2% | 102% | 110% | 114% | 101% | 97.8% | 106% | 140% | 108% | 105% | 105% | 106% | 97% | 105% | 103% | 103% | 112% |  |  |
| O=C(N1c2ccccc2Sc2ccccc21)n1ccc2cccnc21 | 77.9% | 81% | 74.7% | 77.5% | 48.7% | 56.3% | 75.8% | 77.4% | 62.8% | 86.6% | 19.5% | 75.5% | 69.3% | 80.8% | 81% | 76.6% | 61.1% | 70.1% | 83.7% |  |
| CC(=O)c1cc(C(=O)c2ccccc2)n2c1ccc1ccccc12 | 105% | 94% | 94.3% | 87.5% | 111% | 97.4% | 108% | 98.7% | 110% | 128% | 94.4% | 131% | 78.4% | 110% | 106% | 82.5% | 118% | 101% | 93.1% |  |
| N#Cc1c(-c2ccc(Br)cc2)nc2n[nH]c(-c3ccc(Br)cc3)c2c1-c1ccc(F)cc1 | 92.6% | 87.5% | 90.6% | 87.9% | 106% | 94.1% | 99.7% | 102% | 92.1% | 116% | 76.4% | 86.2% |  | 129% | 98.9% | 97.4% | 103% | 97.7% | 102% |  |
| COc1cccc(-c2c(C#N)c(-c3ccc(Cl)cc3)nc3n[nH]c(-c4ccc(Cl)cc4)c23)c1 | 64.5% | 47.8% | 82.8% | 53.8% |  | 43.8% | 41.9% | 46.1% | 3.25% (active) | 58.5% | 5.73% (active) | 59.7% |  | 65.9% | 64.5% | 38.1% | 54.4% | 36.8% | 39.3% | -5.01% (active) |
| COc1cccc(/C=C/c2nc3ccccc3c(=O)n2CC(=O)Nc2ccc(Cl)cc2)c1 | 82.7% | 54.9% | 75% | 71.4% |  | 97.2% | 28.5% | 9.62% (active) | 86.4% | 68.9% | 84.6% | 67.3% | 27.9% | 82.3% | 61.2% | 52.7% | 92.3% | 76.3% | 83.5% |  |
| COc1ccc(NC(=O)Cn2c(O)c(N=Nc3ccc(S(N)(=O)=O)cc3)c3ccccc32)cc1 | 10.5% | 39.8% | 34.4% | 8.57% (active) |  | 66.6% | 24.6% | -25.3% (active) | 58.5% | 82.4% | 40.8% | 29.8% | -22.1% (active) | 69.1% | 22.1% | 23.4% | 67% | 27.4% | 82.7% | 79.6% |
| COc1cc2c(c(OC)c1OC)C(=O)CC(c1cccc(NC(=O)c3cc(N)ccc3Cl)c1)O2 (centres undefined) | 71.9% | 54.3% | 89% |  | 67.2% | 8.06% (active) | 71.5% | 84.7% | 86.2% | 47.3% | 15.6% | 54% | 42.7% | 60.4% | 78.9% | 56.6% | 64.9% | 56% | 46% | 69.5% |
| O=C1Nc2ccc([N+](=O)[O-])cc2C1=Nc1ccccc1 | 106% | 102% | 96.1% |  | 109% | 110% | 130% | 102% | 108% | 114% |  | 100% | 95.3% | 98.9% | 90.7% | 91.8% | 134% | 104% | 143% | 118% |
| C/C(=N\N=C1/C(=O)Nc2ccccc21)c1ccc2c(c1)Nc1ccccc1S2 | 34.8% | 56.3% | 71.3% | 82.9% |  | 43.7% | 66.9% | 71.4% | 52.6% | 53.2% | 31.8% | 35.5% | 39% | 55.3% | 57.8% | 71.7% | 27.5% | 65% | 96.1% |  |
| N#Cc1c(-c2ccc(Cl)cc2)nc2n[nH]c(-c3ccc(Cl)cc3)c2c1-c1ccc(C(F)(F)F)cc1 | -13.5% (active) | -30.7% (active) | 10.2% |  | -49.1% (active) | -14.8% (active) | 6.82% (active) | -3.14% (active) | -88.5% (active) | 19.8% | -21.3% (active) | -25.8% (active) |  | 6.49% (active) | -54% (active) | -79.3% (active) | 7.34% (active) | -53.3% (active) | -14.7% (active) | -25.9% (active) |
| CCCSc1nc(NCCc2c[nH]c3ccccc23)c(C#N)c(-c2ccccc2)n1 | 89.4% | 65.4% | 93.5% | 65.4% |  | 57.9% | 73.5% | 74.7% | 62.8% | 75.3% | 25.2% | 100% | 40.6% | 70.5% | 72.6% | 66.2% | 100% | 83.5% | 55.2% |  |
| C=C1CCC2C3(C)COC(c4ccccc4F)OC3CCC2(C)C1CC(O)C1=CCOC1=O (centres undefined) | 80% | 83.6% | 99.5% |  | 82.3% | -50.3% (active) | 67.7% | 14.7% | 22.5% | 67.2% | 21.3% | 92.9% | 77.7% | 103% | 77.2% | 16.3% | 75.1% | 26.5% | 50.7% | 55.5% |
| NS(=O)(=O)c1ccc(NNC(=O)CCC(=O)c2ccccc2)cc1 | 105% | 100% | 109% |  | 107% | 89.1% | 103% | 98.4% | 118% | 114% | 71.6% | 107% | 99.3% | 95.8% | 99.4% | 103% | 103% | 104% | 119% | 93.3% |
| O=C(/C=C/Nc1ccc2oc(=O)ccc2c1)c1cc2cc(Br)ccc2oc1=O | 98.8% | 101% | 104% |  | 114% | 101% | 101% | 103% | 131% | 122% | 110% | 95.2% | 94.1% | 107% | 102% | 97.4% | 91.2% | 99.4% | 121% |  |
| O=C(Cn1nc(-c2ccccc2)ccc1=O)N/N=C/c1ccc(N2CCOCC2)cc1 | 100% | 89.7% | 106% | 96% |  | 89.4% | 94.9% | 97.7% | 113% | 101% | 88.9% | 90.1% | 104% | 98.2% | 88.8% | 90.5% | 99.2% | 102% | 111% |  |
